SMILES strings stand for the structures. Unmarked numbers belong to inactive results. Records with an inconclusive call do not appear. Active and inactive are the calls of the source. Unless noted, the call rests on the fitted dose curve; in most records, active means well fitted curve in the direction sought with a large enough effect; inconclusive means small, poorly fitted or top-dose-only effect, or another doubt; inactive means no such curve, though single readings can be large; an effect the other way counts as inactive or inconclusive.

Experiment [1] addresses Lysosomal acid glucosylceramidase (Homo sapiens) (UniProt P04062). The experiment can be described thus: Glucocerebrosidase-p2 (AID 348; in the data active means potency below about 10 µM; further: potency means the concentration at half of the fitted maximal effect). The conditions noted are these: purified GBA, blue fluorogenic substrate, 40 min. The method in brief: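 Compounds titrated from 0.6 nM upwards against 0.2 nM enzyme in pH 5.9 citric acid/KH2PO4, taurocholate, tween-20; blue fluorogenic substrate 80 uM, 40 min room temperature, stopped and read Ex 365/Em 440 for AC50.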

Experiment [2] is described as follows: AP1 Signaling Pathway (AID 357; active means well fitted curve in either direction with a large enough effect, not every such curve was filed as active; further: on the % scale 0 is the no-effect control and ±100 the full control effect). The conditions noted are these: ME-180 AP-1-bla reporter, EGF-induced, beta-lactamase ratio, 5 h; at 7.69 µM (top of the series) unless noted. The essentials:
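AP-1-bla ME-180 cells with beta-lactamase reporter under AP-1 response element, stimulated with EC50 EGF; compounds titrated, 5 hours at 37 degrees Celsius. CCF4 read at 460/530 nm ratio; positive and negative modulators judged by AC50.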

In experiment [3] the target is Cytochrome P450 1A2 (Homo sapiens) (UniProt P05177). The experiment can be described thus: p450-cyp1a2 (AID 410; calls by dose curve; further: potency means the concentration at half of the fitted maximal effect). The conditions noted are these: recombinant CYP1A2, luciferin-ME demethylation, luminescence; series mostly up to 57 µM. The essentials: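 Inhibition was calculated relative to 57 uM furafylline (full inhibition). The reaction used human CYP1A2 at 20nM with Luciferin-ME at its Km, 100uM, driven by an NADPH-regenerating system for 60 min at room temperature.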
Sequence of Cytochrome P450 1A2 (Homo sapiens) (P05177 whole entry, looked up): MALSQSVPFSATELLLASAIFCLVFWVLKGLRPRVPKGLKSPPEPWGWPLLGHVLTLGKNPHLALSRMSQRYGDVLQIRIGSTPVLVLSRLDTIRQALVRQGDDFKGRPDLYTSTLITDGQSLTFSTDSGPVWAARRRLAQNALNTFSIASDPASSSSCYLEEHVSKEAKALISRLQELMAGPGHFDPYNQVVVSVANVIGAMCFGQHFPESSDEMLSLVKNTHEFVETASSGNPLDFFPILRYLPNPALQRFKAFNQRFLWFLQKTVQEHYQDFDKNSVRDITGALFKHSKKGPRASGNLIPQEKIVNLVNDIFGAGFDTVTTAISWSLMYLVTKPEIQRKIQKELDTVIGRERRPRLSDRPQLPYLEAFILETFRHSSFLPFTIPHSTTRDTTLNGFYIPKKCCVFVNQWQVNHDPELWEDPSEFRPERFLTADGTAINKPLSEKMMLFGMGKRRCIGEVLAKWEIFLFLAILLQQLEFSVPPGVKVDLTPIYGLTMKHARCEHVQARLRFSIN

Experiment [4] can be described thus: NFAT Signaling Pathway (AID 444; active means well fitted curve in either direction with a large enough effect, not every such curve was filed as active;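 further: carbachol stimulus at about its EC50 of 1 µM final; on the % scale 0 is the no-effect control and ±100 the full control effect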). The conditions noted are these: Jurkat NFAT-bla M1, carbachol, beta-lactamase ratio, 5 h; at 7.69 µM (top of the series) unless noted. The method in brief:
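Jurkat cells with NFAT-driven β-lactamase reporter and co-expressed M1 receptor, stimulated with carbachol (final 1 uM, ~EC50), compound titration, 5 h at 37 °C. CCF4 loaded 1 h at RT; 460/530 nm ratio gave %activity and AC50.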

The nature of experiment [5]: Stat Signaling Pathway (AID 446; active means well fitted curve in either direction with a large enough effect, not every such curve was filed as active;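 further: ME-180 cervical cancer cells given 40 pM IL-6 alongside compound; SIE-controlled beta-lactamase reporter measured as 460/530 nm FRET emission ratio; on the % scale 0 is the no-effect control and ±100 the full control effect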). The conditions noted are these: ME-180 SIE beta-lactamase reporter, IL-6 stimulated, 5 h; at 7.69 µM (top of the series) unless noted. The method in brief: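 Screening format detects activators and inhibitors alike: ME-180 SIE-bla cells stimulated at 40 pM IL-6 for 5 hrs with compound, then dual-emission beta-lactamase read at 405 nm excitation.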

The target of experiment [6] is Glucocorticoid receptor (Homo sapiens) (UniProt P04150). The experiment can be described thus: GR-GFP Redistribution (AID 450;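 active means compounds whose dose series gives a full or clear partial fitted curve of increased nuclear translocation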; further: potency means the concentration at half of the fitted maximal effect). The conditions noted are these: U2OS GR-GFP nuclear translocation, laser cytometry, 2 h.
Sequence of Glucocorticoid receptor (Homo sapiens) (P04150 whole entry, looked up): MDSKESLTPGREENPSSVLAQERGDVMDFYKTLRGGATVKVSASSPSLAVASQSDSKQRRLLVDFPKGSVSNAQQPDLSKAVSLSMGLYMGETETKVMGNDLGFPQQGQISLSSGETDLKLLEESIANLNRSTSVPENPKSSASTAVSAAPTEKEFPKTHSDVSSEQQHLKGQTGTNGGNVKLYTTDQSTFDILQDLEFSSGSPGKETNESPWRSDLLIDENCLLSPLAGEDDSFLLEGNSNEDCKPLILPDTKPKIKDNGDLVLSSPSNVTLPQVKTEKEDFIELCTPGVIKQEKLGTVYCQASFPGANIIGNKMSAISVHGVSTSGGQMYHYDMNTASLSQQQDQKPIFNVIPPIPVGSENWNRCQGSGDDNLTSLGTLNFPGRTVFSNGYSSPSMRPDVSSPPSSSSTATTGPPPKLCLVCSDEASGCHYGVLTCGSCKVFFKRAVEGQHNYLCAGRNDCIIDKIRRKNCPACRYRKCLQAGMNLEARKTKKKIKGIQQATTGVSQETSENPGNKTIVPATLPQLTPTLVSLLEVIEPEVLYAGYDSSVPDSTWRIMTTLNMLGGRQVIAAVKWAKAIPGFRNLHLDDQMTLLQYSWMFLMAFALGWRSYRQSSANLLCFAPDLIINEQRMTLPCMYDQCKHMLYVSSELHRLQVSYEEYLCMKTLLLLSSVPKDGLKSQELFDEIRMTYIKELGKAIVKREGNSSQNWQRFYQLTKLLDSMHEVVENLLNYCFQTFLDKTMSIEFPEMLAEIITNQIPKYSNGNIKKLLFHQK
The target is the same in experiment [7]. In words: GR-EFC Redistribution (AID 451; calls by dose curve; further: potency means the concentration at half of the fitted maximal effect). The conditions noted are these: CHO-K1 GR-EFC translocation, beta-gal luminescence, 2 h. The essentials:
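CHO-K1 cells expressing nuclear EA and GR-ED fragments of b-gal; compounds titrated up to 46 uM final, 2 h at 37 C. GR nuclear translocation read as complemented b-gal luminescence after 1 h RT detection.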

Experiment [8] addresses Mitogen-activated protein kinase 10 (Mus musculus) (UniProt Q61831). In words: JNK3 AlphaScreen Assay (AID 530; active means well fitted curve in either direction with a large enough effect, not every such curve was filed as active;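 further: kinase came from lysate of stimulated human HepG2 cells; signal reports phosphorylation of biotinylated GST-cJun 1-79 at Ser73 with 10 µM ATP; on the % scale 0 is the no-effect control and ±100 the full control effect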). The conditions noted are these: JNK3 lysate, c-Jun phosphorylation; series mostly up to 57.1 µM. The essentials: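 qHTS format: compounds tested as titrations against IL-1beta/TNF-alpha-activated HepG2 lysate JNK3 with biotin-GST-cJun substrate and 10 uM ATP at room temperature. Loss of anti-phospho-cJun AlphaScreen signal indicates inhibition.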
A general note: In Alpha technology, singlet oxygen from a donor bead excites a nearby acceptor bead.

In experiment [9] the target is Cytochrome P450 3A4 (Homo sapiens) (UniProt P08684). The experiment can be described thus: qHTS Assay for Inhibitors and Substrates of Cytochrome P450 3A4 (AID 884). Further: potency means the concentration at half of the fitted maximal effect; nearly all actives have a fitted effect of over 50% in size. The conditions noted are these: recombinant CYP3A4, Luciferin-PPXE luminescence; series mostly up to 57.1 µM. The essentials: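 20 nM human CYP3A4 with 25 uM Luciferin-PPXE (at KM) in 200 mM KPO4, preincubated 10 min with compound; NADPH regeneration started a 60 min RT reaction. Luciferin detected by luminescence, normalized to 57 uM ketoconazole as full inhibition.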
Sequence of Cytochrome P450 3A4 (Homo sapiens) (P08684 whole entry, looked up): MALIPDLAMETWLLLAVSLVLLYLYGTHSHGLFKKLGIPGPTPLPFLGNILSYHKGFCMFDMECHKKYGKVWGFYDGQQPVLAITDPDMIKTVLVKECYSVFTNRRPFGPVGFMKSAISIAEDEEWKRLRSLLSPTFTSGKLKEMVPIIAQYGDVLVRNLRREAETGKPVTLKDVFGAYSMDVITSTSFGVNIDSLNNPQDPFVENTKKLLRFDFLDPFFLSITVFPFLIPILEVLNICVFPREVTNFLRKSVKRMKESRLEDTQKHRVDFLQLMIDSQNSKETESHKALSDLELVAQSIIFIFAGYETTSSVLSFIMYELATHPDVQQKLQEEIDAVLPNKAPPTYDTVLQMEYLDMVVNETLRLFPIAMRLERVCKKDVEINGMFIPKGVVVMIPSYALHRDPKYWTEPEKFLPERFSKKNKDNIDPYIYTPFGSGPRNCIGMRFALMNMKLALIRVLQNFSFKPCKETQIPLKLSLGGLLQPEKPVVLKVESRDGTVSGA
(In general: qHTS replaces the single test concentration by a dilution series.)

Experiment [10] shares this target. The experiment can be described thus: qHTS Assay for Activators of Cytochrome P450 3A4 (AID 885). Further: nearly all actives have a fitted effect of over 65% in size. The conditions noted are these: recombinant CYP3A4, Luciferin-PPXE luminescence, 60 min; series mostly up to 57.1 µM. The method in brief:
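Steps: enzyme/substrate mix dispensed; compound added, 10 min RT; NADPH regeneration solution added, 60 min RT; luciferin detection buffer stops reaction; 20 min later luminescence measured.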

Experiment [11] has as its target Cytochrome P450 2C19 (Homo sapiens) (UniProt P33261). In words: qHTS Assay for Inhibitors and Substrates of Cytochrome P450 2C19 (AID 899). Further: potency means the concentration at half of the fitted maximal effect; nearly all actives have a fitted effect of over 60% in size. The conditions noted are these: recombinant CYP2C19, luciferin-H EGE luminescence; series mostly up to 57.1 µM. The method in brief:
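Signal comes from luciferase acting on luciferin released by CYP2C19-mediated hydroxylation of Luciferin-H EGE, 10uM (KM). Assay mix: 5nM enzyme, 50mM KPO4; 60 min at 37C with NADPH regeneration. Data normalized against 57uM ketoconazole.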

Experiment [12] has as its target Dual specificity protein kinase CLK4 (Homo sapiens) (UniProt Q9HAZ1). The experiment can be described thus: qHTS Assay for Inhibitors of CDC-like Kinase 4 (ADP-FP Assay) (AID 1795).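 Further: recombinant human CLK4 phosphorylating RS repeat peptide at 1 µM ATP; on the % scale 0 is the no-effect control and ±100 the full control effect; nearly all actives have a fitted effect of over 60% in size.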 The conditions noted are these: Transcreener ADP fluorescence polarization; series mostly up to 50 µM. The method in brief:
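Kinase activity was measured as ADP production using Transcreener orange tracer (4 nM) and ADP antibody (1 ug/mL) fluorescence polarization, with ADP calculated from a calibration curve. The 1 h reaction contained 6.25 nM Clk4, 1 uM ATP and 100 uM RS peptide at pH 7.5 with Mg2+.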

A short description of experiment [13]: Primary qHTS for small molecule stabilizers of the endoplasmic reticulum resident proteome: Secreted ER Calcium Modulated Protein (SERCaMP) assay (AID 1508630). Further: on the % scale 0 is the no-effect control and ±100 the full control effect. The conditions noted are these: SH-SY5Y GLuc-SERCaMP (Gaussia luciferase released on ER calcium loss) secretion, thapsigargin, luminescence; series mostly up to 38.4 µM. The method in brief:
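GLuc-SERCaMP-expressing SH-SY5Y cells, pretreated 16 h with compound, are challenged with thapsigargin to empty ER calcium stores; after 4 h, coelenterazine is added directly to the medium and luminescence is imaged.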

Experiment [14] has as its target 3',5'-cyclic-AMP phosphodiesterase 4B (Homo sapiens) (UniProt Q07343). In words: qHTS Assay for Inhibitors of PDE-IV (AID 607; active means well fitted activation curve with a large enough effect in the main read-out, with a control signal flat, not every such curve was filed as active; further: % of control where 0% means no effect). The conditions noted are these: HEK293 ACTOne CNG channel cells, membrane potential fluorescence; series mostly up to 22.9 µM. The essentials: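 The readout is membrane depolarisation from a cAMP-sensing CNG channel, detected with a potential dye at ex 535/em 590. Cells were HEK293-derived (endogenous PDE-IV) at 1000 cells/well, titrated up to 22.9 uM final.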

Experiment [15] deals with Cytochrome P450 2D6 (Homo sapiens) (UniProt P10635). The experiment can be described thus: qHTS Assay for Inhibitors and Substrates of Cytochrome P450 2D6 (AID 891). Further: potency means the concentration at half of the fitted maximal effect; nearly all actives have a fitted effect of over 60% in size. The conditions noted are these: recombinant CYP2D6, luciferin-ME EGE luminescence; series mostly up to 57.1 µM. The method in brief: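 Human CYP2D6 (5 nM) with 30 uM Luciferin-ME EGE (at Km) in 100 mM KPO4, compound preincubated 10 min, then NADPH regeneration system for 60 min at room temperature. Luciferin read by luminescence; normalized to 1.43 uM quinidine.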

The target in experiment [16] is Ubiquitin carboxyl-terminal hydrolase 1 (Homo sapiens) (UniProt O94782). In words: Inhibitors of USP1/UAF1: Pilot qHTS (AID 504865).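 Further: rhodamine fluorescence freed from ubiquitin-rhodamine substrate followed over time; top concentration of the series differs between compounds; on the % scale 0 is the no-effect control and ±100 the full control effect; nearly all actives have a fitted effect of over 35% in size.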 The conditions noted are these: purified USP1/UAF1, Ub-rhodamine cleavage fluorescence; series mostly up to 54.9 µM. The method in brief: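 Deubiquitinase activity followed as kinetic rhodamine fluorescence release from 150 nM Ub-Rho. 1 nM USP1/UAF1 with compound, after 15 min room-temperature preincubation, in HEPES pH 7.8 buffer containing TCEP, EDTA, BSA and Tween-20.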
Sequence of Ubiquitin carboxyl-terminal hydrolase 1 (Homo sapiens) (O94782 whole entry, looked up): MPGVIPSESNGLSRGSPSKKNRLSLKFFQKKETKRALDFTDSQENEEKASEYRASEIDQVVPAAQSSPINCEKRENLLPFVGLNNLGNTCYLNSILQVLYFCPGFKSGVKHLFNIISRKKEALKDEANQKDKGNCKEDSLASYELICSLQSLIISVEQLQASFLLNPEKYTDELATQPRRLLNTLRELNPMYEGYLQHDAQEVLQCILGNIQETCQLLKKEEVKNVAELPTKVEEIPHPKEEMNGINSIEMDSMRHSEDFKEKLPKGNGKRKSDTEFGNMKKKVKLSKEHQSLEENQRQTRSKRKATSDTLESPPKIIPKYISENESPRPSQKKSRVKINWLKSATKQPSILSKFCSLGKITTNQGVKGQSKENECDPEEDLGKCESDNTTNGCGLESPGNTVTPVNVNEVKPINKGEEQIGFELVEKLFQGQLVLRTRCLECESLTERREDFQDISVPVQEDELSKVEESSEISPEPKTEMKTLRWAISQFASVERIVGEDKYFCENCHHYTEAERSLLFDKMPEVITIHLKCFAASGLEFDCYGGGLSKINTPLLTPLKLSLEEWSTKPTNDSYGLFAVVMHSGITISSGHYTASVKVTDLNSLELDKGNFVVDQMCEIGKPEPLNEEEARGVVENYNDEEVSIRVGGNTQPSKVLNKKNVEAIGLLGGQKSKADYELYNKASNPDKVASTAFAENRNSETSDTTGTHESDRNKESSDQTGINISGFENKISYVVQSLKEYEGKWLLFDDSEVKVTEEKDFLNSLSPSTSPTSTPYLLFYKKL

A short description of experiment [17]: Confirmation and Secondary Assay for Modulators of Hemoglobin Beta Chain Splicing at IVS2 705 locus (AID 930).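 Further: HeLa cells stably expressing the EGFP-705 splicing reporter; GFP fluorescence per well restored by corrected splicing of the IVS2-705 intron in EGFP; % of control where 0% means no effect.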 The conditions noted are these: HeLa EGFP-705 splicing reporter, GFP fluorescence, 48 h; series mostly up to 38.3 µM. The essentials: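 HeLa EGFP-705 reporter; 500 cells/well, o/n 37C 5% CO2; cpd 2 d; 488 ex/500-520 em laser scan; total peak GFP intensity/well. Ref: 500 nM […] antisense PNA.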

Sequence of Cytochrome P450 2C19 (Homo sapiens) (P33261 whole entry, looked up): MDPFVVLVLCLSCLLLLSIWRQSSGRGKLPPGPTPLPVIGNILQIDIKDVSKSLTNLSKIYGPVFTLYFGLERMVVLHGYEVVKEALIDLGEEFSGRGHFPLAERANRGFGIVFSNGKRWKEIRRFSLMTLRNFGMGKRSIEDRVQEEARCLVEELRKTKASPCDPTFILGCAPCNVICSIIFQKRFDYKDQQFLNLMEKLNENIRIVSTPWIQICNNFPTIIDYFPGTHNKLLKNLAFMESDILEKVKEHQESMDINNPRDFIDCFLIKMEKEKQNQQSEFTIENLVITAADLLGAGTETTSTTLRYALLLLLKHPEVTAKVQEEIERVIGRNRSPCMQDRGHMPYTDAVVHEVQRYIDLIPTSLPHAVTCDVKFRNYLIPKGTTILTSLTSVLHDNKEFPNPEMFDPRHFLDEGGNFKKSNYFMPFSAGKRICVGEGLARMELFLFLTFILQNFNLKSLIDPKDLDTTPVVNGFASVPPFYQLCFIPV
Sequence of Lysosomal acid glucosylceramidase (Homo sapiens) (P04062 whole entry, looked up): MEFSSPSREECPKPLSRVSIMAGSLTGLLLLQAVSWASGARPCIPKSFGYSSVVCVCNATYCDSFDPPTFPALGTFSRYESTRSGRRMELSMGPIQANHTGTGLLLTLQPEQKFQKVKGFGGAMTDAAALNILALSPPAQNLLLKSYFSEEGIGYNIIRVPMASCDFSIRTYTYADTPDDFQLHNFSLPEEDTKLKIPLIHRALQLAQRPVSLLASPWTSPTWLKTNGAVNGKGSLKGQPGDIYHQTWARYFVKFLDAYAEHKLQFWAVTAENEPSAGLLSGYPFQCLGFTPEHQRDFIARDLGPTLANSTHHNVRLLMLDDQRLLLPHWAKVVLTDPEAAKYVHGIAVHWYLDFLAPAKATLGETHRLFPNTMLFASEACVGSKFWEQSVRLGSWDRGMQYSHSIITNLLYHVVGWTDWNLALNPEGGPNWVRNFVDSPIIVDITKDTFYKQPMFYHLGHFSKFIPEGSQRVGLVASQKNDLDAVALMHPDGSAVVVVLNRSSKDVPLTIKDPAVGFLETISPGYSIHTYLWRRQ
Sequence of Dual specificity protein kinase CLK4 (Homo sapiens) (Q9HAZ1 whole entry, looked up): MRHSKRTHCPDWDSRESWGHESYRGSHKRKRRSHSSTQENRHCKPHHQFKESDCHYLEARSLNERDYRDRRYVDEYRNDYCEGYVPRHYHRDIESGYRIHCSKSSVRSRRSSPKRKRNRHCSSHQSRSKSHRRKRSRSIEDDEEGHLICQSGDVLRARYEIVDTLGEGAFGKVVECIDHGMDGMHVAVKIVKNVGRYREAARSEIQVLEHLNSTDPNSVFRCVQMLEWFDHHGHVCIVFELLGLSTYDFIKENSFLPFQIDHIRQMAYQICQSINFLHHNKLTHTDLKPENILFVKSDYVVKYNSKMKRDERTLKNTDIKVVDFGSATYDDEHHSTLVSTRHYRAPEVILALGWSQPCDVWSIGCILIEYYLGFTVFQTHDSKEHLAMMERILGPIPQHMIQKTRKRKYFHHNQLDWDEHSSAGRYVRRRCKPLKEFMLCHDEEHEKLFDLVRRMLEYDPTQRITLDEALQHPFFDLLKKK
Sequence of 3',5'-cyclic-AMP phosphodiesterase 4B (Homo sapiens) (Q07343 whole entry, looked up): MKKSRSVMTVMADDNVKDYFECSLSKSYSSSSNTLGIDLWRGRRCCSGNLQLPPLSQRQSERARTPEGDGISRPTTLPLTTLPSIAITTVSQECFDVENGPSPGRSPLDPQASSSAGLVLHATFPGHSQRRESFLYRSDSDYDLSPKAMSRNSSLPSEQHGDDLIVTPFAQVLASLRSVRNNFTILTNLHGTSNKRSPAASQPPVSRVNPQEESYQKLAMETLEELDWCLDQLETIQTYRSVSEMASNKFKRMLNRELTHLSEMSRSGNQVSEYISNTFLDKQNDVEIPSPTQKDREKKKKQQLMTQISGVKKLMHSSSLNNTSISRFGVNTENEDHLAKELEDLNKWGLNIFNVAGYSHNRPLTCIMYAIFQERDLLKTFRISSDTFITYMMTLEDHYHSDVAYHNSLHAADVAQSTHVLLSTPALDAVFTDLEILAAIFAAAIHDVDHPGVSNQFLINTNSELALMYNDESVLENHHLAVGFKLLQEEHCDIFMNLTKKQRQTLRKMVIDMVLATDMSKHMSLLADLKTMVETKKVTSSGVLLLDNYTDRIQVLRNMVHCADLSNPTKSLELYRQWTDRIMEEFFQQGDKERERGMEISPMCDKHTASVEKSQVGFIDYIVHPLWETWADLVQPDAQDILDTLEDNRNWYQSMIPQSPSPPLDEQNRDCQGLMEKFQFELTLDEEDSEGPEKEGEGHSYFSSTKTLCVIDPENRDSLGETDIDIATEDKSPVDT

Consider `COc1ccc(CNc2ncncc2-c2ccc(N(C)C)cc2)c(OC)c1`, for which the Potency was greater than 11.4 µM in experiment [1]; 0.631 µM (active) in experiment [3]; greater than 46 µM in experiment [6]; greater than 46 µM in [7]; 0.199 µM (active) in experiment [9]; 1.58 µM (active) in experiment [11]. Moreover, the activity change, negative = inhibition in [2] is -8.89%; in [4] it was 1.33%. For the same compound, the activity, negative = inhibition in experiment [5] is 0.205%. Further, the Potency result in experiment [8], in experiment [10] and in experiment [12] was “inactive” each time. Also, the result in [13] was inactive.

For the compound `NC[C@@H]1O[C@H](O[C@H]2[C@H](O)[C@H](O[C@H]3[C@@H](O)[C@H](N)C[C@H](N)[C@H]3O[C@H]3O[C@H](CN)[C@H](O)[C@H](O)[C@H]3N)O[C@@H]2CO)[C@@H](N)[C@@H](O)[C@@H]1O`, in experiment [13], the outcome was inactive.

Regarding `COc1ccc2[nH]cc(CCNc3ccnc(-c4ccccc4C)n3)c2c1`, the values for the activity change, negative = inhibition in experiment [2] and in [4] were -8.02% and 8.54%, respectively. The Potency in experiment [3] is 0.316 µM (active); in experiment [6], greater than 46 µM; in experiment [7], greater than 46 µM; in experiment [9], 3.16 µM (active); in experiment [15], 2.51 µM (active); in experiment [11] it was 2.51 µM (active). Besides, the activity, negative = inhibition in experiment [5] is -1.84%. In addition, the Potency entry in experiment [8], in [14], in experiment [10], in experiment [12] and in [16] was “inactive” throughout. The outcome in experiment [13] was inactive.

For `CN(C)C(=O)c1ccc(-c2nccc(NCc3cccnc3)n2)cc1`, the Potency is greater than 11.4 µM in [1], 15.8 µM (active) in experiment [3], greater than 46 µM in [6] and greater than 46 µM in [7]. Further, the figures for the activity change, negative = inhibition in experiment [2] and in experiment [4] were -3.36% and 3.73%, respectively. The activity, negative = inhibition in experiment [5] is 2.62%. Also, the Potency entry in [8], in experiment [14], in [10] and in [16] was “inactive” in each case. The compound was called inactive in experiment [17] and in experiment [13].

For the compound `COc1ccc2[nH]cc(CCNc3cc(-c4ccccc4CN(C)C)ncn3)c2c1`, the activity change, negative = inhibition is 14.9% in [2] and -12.7% in experiment [4]. Further, in experiment [5], the activity, negative = inhibition is 6.88%. For the same compound, the Potency in experiment [6] and in [7] was greater than 46 µM in each case. Besides, the Potency result in experiment [8], in [14], in experiment [12] and in [16] was “inactive” throughout. In addition, in experiment [13], the outcome was inactive.

Consider `N#Cc1cccc(-c2cc(-n3ccnc3)ncn2)c1`, for which the Potency in experiment [1] is greater than 11.4 µM; in [3], 0.126 µM (active); in experiment [6] it was greater than 46 µM; in experiment [7], greater than 46 µM; in experiment [9], 0.398 µM (active); in experiment [11], 0.158 µM (active). For the same compound, the activity change, negative = inhibition in experiment [2] is 0.101%; in experiment [4], 4.55%. The activity, negative = inhibition in experiment [5] is 10.7%. Besides, the Potency result in experiment [8], in [14], in experiment [10] and in experiment [16] was “inactive” throughout. Besides, the call in [17] and in experiment [13] was inactive.

The values are drawn from PubChem BioAssay (NCATS).
